# Source: PubChem BioAssay (Broad Institute)
# NSD2 HMT inh: NSD2 (human) methyltransferase inhibition | NSD2 peptide methylation, AlphaScreen, 120 min | inhibition, % at 12.5 µM | 310,000 compounds, 0.54% hits
# MITF TRPM1 HTS: increases MITF-driven TRPM1 promoter luciferase signal | SK-MEL-5 TRPM1-promoter luciferase, 24 h; % of positive control, neutral wells = 0 | activation, % at 12.5 µM | 300,000 compounds, 0.75% hits | AID 588334;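 active = mean activation of at least 80% with every replicate also reaching 80%; inconclusive = mean reaches 80% but some replicate falls short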;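 also: 0% = neutral control wells and 100% = parthenolide positive control wells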
# miR-122 sensor: miR-122 inhibition in Huh7 cells | Huh7 miR-122 Renilla luciferase sensor, 48 h; neutral wells = 0, positive control = 100 | 340,000 compounds, 0.3% hits | activation (reporter increase), % at 12.5 µM | AID 602342;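 active = mean replicate activation score at least 90 and every replicate individually at or above 90; inconclusive = only one of the two criteria met; inactive = neither criterion met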;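 also: higher luciferase means less miR-122 activity so hits act as miR-122 inhibitors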
# Dyrk1A ADPGlo: Dyrk1A (rat) kinase inhibition | AID 504441 | ADP-Glo luminescence, NFATc1 peptide | Q63470 | 310,000 compounds, 0.43% hits | inhibition, % at 12.5 µM;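 also: plate controls were vehicle with enzyme for no effect and no enzyme for full effect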
# Wnt act: Wnt/beta-catenin pathway activation; 300,000 compounds, 1.2% hits; Wnt/beta-catenin reporter cell assay, activator, plate reader; AID 743398; activation, % at 9.35 µM; in the data active = activation above about 30%, passing the limit was not always enough; inconclusive = no clear call, values can overlap the other calls;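 also: 0% = neutral control wells and 100% = positive control wells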
# INS-1E GSIS act: GLuc luminescence reporter in INS-1E cells, primary screen for activators of glucose-dependent secretion of insulin. 370,000 compounds, 0.61% hits. AID 743287. INS-1E GLuc reporter insulin secretion, 2-3 h. activation, % at 16.6 µM;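 active = lowest replicate activation of at least 40%, so every replicate reaches that level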;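 also: 0% = median of neutral control wells and 100% = median of IBMX positive control wells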
# The depositor's hits bear a star; ? = inconclusive; . = no result shown; ! = not active in a repeat; [ ] = remark or other dose. The list is not random: actives were taken first. Their share in the collection is about 2.4%. Rule as the data show it, unless noted: active = inhibition above about 50%; inactive = the rest.
SMILES,NSD2 HMT inh,MITF TRPM1 HTS,miR-122 sensor,Dyrk1A ADPGlo,Wnt act,INS-1E GSIS act
CN1C(C(=O)Nc2ccc(F)cc2F)=CC(c2cccs2)=NS1(=O)=O,.,-0.8,25.2,-0.3,1.6,-35.3
O=C(Nc1cccc(F)c1)N1CC(=O)N2[C@H](C1)[C@H](c1ccc(Br)cc1)[C@@H]2CO,.,.,.,.,.,1.8
CCC(=O)Nc1cc(=O)[nH]c2nc(-c3ccc(Cl)cc3)nn12,-0.1,4.5,1.1,-1.9,39.3*,-6.6
CCN(C(=O)COC(=O)CNC(=O)c1ccc(C)cc1)c1c(N)n(Cc2ccccc2)c(=O)[nH]c1=O,122.3*,-3.2,.,6.6,3.2,5.4
Fc1cccc(-c2ccc([C@@H]3[C@@H]4CN(Cc5nccs5)C[C@H]3N4)cc2)c1,.,.,.,.,.,33.1
CCN=C1NC(c2ccc(C(F)(F)F)cc2)C(C(=O)OC)=C(C)N1Cc1cccc(C(F)(F)F)c1 (centres undefined),.,.,.,.,-10.9,41.4*
Nc1nonc1-n1nnc(C(=O)N/N=C/c2ccc(OCc3ccccc3F)cc2)c1CN1CCCCC1,-0.3,83.7*,4.1,3.6,4.5,-4.5
O=S(=O)(Nc1ccc(N2CCOCC2)cc1)c1cc(Cl)ccc1Cl,-0.4,8.9,94.2*,-0.4,-2.1,-6.7
CCCC(=O)Nc1ccc(C(=O)COC(=O)C2CC2C)cc1 (centres undefined),-0.2,78.9,6.4,14.7,45.5*,21.8
O=C(Cn1[nH]c(=O)c2ccccc2c1=O)OCC(=O)c1ccc(F)c(F)c1,-1.2,-4.4,-1.4,6.2,-2.9,.
Cn1c(SCc2ccccc2F)nnc1-c1cnccn1,2.6,52.7,1.2,13.9,12.0,5.2
CNC[C@@H]1Oc2c(NC(=O)Nc3c(C)noc3C)cccc2C(=O)N([C@H](C)CO)C[C@H]1C,.,.,-1.1[16.7 µM],.,.,10.3
Cn1c(=O)c2[nH]c(SCc3ccccn3)nc2n(C)c1=S,-0.1,.,.,.,-0.2,181.0*
O=C(NC1CCCC1)c1cc(-c2ccccc2O)on1,7.3,106.0*,-4.0,2.8,2.0,2.8
Cc1noc(C)c1NC(=O)N1C[C@@H](O)COC[C@H]2O[C@@H](CC(=O)NCC3CCCCC3)CC[C@@H]21,.,.,-1.9[16.7 µM],.,.,5.1
Cc1cc(Cl)ccc1OCc1cn2cccnc2n1,.,82.5*,.,.,16.4,18.2
O=C(Cc1ccccn1)c1ccc(Cl)cc1,.,104.0*,.,1.9,20.5,14.5
O=C(c1ccc(Cl)c([N+](=O)[O-])c1)N(Cc1ccco1)C1CCS(=O)(=O)C1 (centres undefined),15.5,6.8,.,3.8,-2.4,43.2*
CC1CCc2c(nc3sc4c(c3c2N)CCCC4)C1 (centres undefined),.,38.7,12.9,-2.7,25.4,12.1
Cc1cccc(S(=O)(=O)N[C@@H]2CC[C@H](CCNC(=O)c3cnccn3)O[C@H]2CO)c1,.,.,.,.,.,-5.3
Cc1ccc(S(=O)(=O)NN=Cc2ccccc2Cl)cc1,3.3,.,3.4,.,33.5*,-20.9
O=c1c2ccccc2oc2c1ccc1ccccc12,.,90.2*,11.6,15.4,.,.
O=C(CN1CCOCC1)N[C@H]1CC[C@H](CCNC(=O)C2CCCCC2)O[C@H]1CO,.,.,.,.,.,-4.4
Cc1noc(C)c1S(=O)(=O)Nc1ccc2c(c1)C(=O)N([C@H](C)CO)C[C@H](C)[C@H](CN(C)C(=O)C1CCCCC1)OCCCC[C@@H](C)O2,.,.,2.0[16.7 µM],.,.,-15.9
CCCCN(C(=O)Cc1cccs1)c1nnc(-c2cccnc2)s1,-2.1,99.5*,-0.1,-3.6,5.4,6.7
SMILES,NSD2 HMT inh,MITF TRPM1 HTS,miR-122 sensor,Dyrk1A ADPGlo,Wnt act,INS-1E GSIS act
O=C(Nc1cnc2ccccn2c1=O)c1ccc(Cl)cc1,0.4,86.1*,-7.6,0.0,.,7.3
CCOC(=O)c1c(NC(=O)c2ccoc2C)sc(C(=O)N(C)C)c1C,4.5,-4.7,1.7,-0.2,.,46.9*
Cc1ccc(NC(=O)c2ccccc2NC(=O)Cc2ccccc2)cc1,-3.3,12.0,.,6.2,35.3*,-13.3
Cc1ccc(-c2nc3ccsc3c(=O)o2)cc1,5.4,-5.9,2.6,8.1,50.2*,.
C/C=C/c1ccc2c(c1)O[C@H](CN(C)S(=O)(=O)c1ccc(F)cc1)[C@H](C)CN([C@@H](C)CO)S2(=O)=O,.,.,11.1[16.7 µM],.,.,-27.9
CN(C)CCOc1ccc(-c2c(-c3ccsc3)sc3ccccc23)cc1,.,-2.3,.,17.8,-4.4,65.6*
O=C(CCN1CCCCC1)N[C@H]1C=C[C@H](CC(=O)N2CCC(Cc3ccccc3)CC2)O[C@H]1CO,.,.,-2.0[16.7 µM],.,.,6.4
CC(C)NC(=O)N1C2CN(CC(F)(F)F)CC1C2c1ccc(Br)cc1 (centres undefined),.,.,.,.,.,9.8
O=S(=O)(Nc1cccc(-c2ccc(N3CCOCC3)nn2)c1)c1cc(Cl)ccc1Cl,-0.2,69.1,.,1.3,17.0,15.1
O=C(O)CCN1C(=O)/C(=C/c2ccc(-c3nc4ccccc4s3)o2)SC1=S,16.7,2.9,-1.2,9.6,0.1,.
Cc1ccc(C(=O)Nc2ncc(C)s2)o1,1.5,15.4,10.7,6.4,.,5.7
O=[N+]([O-])c1ccc(Cc2nnc(-c3ccccc3Cl)o2)cc1,-0.9,102.8*,-2.4,-4.7,4.3,.
COc1cc(OC)cc(-c2cc3cc(F)ccc3cn2)c1,.,121.1*,-5.2,8.6,39.0*,16.3
COc1ccc(Nc2c3c(nc4ccccc24)CCC3)cc1,8.2,-19.5,5.0,3.6,-2.4,74.1*
O=C(Nc1nccs1)C1CC=CCC1 (centres undefined),-1.6,0.2,-0.1,6.3,-1.5,27.9
COc1ccc2c3c([nH]c2c1)[C@H](CO)N(C(=O)NC(C)C)CC31CCN(Cc2ccc(F)cc2)CC1,.,.,.,.,.,-7.1
COc1ccc(-c2cc(C(=O)N3CCCCCC3)no2)cc1OC,-3.8,.,12.6,-1.7,17.3,50.8*
CO[C@@H]1CN(C)C(=O)c2cc(NS(=O)(=O)c3ccc(C)cc3)ccc2OC[C@@H](C)N(Cc2nccs2)C[C@@H]1C,.,.,.,.,.,-18.3
CC(=O)c1ccc2c(c1)C1C=CCC1C(C(=O)O)N2 (centres undefined),127.9*,2.7,-9.1,11.2,0.8,-0.6
CN(C)S(=O)(=O)c1cccc(-c2nnc(-c3ccccc3)o2)c1,-8.0,85.9*,3.8,9.0,-0.2,13.8
O=S(=O)(O)c1cc(Cl)cc(N=Nc2ccc(O)cc2O)c1O,112.6*,-2.6,.,-4.9,-3.0,.
COc1ccccc1-c1cc(C(=O)NC2CCCC2)no1,-9.2,50.8,-2.0,4.4,16.9,-7.2
Cc1cccc(-n2c(C)c(C)c3c(N)ncnc32)c1,12.0,17.2,.,17.2,-0.2,49.4*
O=C(C1CC1)N1CC2(C1)[C@@H](c1ccccc1)[C@@H](CO)N2C(=O)c1cccnc1,.,.,.,.,.,11.3
Cc1ccccc1C(=O)N=c1sccn1C,-0.1,5.5,-0.5,-1.6,.,4.8
Cc1ccc(S(=O)(=O)N(C)C[C@H]2Oc3ccc(NC(=O)c4ccncc4)cc3CC(=O)N([C@@H](C)CO)C[C@@H]2C)cc1,.,.,-0.4[16.7 µM],.,.,5.7
COC(=O)N/N=C\c1ccc(OC/C=C/c2ccccc2)cc1,-4.2,70.7,-4.5,.,7.7,23.6
COc1ccc(O)c(C(=O)CC(=O)c2cccnc2)c1,-0.4,62.3,.,12.0,34.1*,7.3
